# Compounds without any hit were thinned out: in the full panel of roughly 83,000, 20% have a hit.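 Interpretation: 100, growth as untreated; towards 0, rising growth inhibition; 0, no net growth; 0 to -100, cell death. Compounds scoring below 10 were considered active.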 Unmarked numbers belong to inactive results. Active and inactive are the calls of the source.
# What was measured:
# Test in all cases: NCI-60 one-dose screen, 48 h (100 = growth as untreated, 0 = no growth, -100 = all killed)
# [1] = test system: NCI-H23 lung; conditions: 10 µM unless noted
# [2] = test system: NCI-H226 lung; conditions: 10 µM unless noted
# [3] = test system: NCI-H322M lung; conditions: 10 µM unless noted
# [4] = test system: HOP-62 NSCLC; conditions: 10 µM unless noted
# [5] = test system: NCI-H460 lung; conditions: 10 µM unless noted
# [6] = test system: HOP-92 NSCLC; conditions: 10 µM unless noted
# [7] = test system: NCI-H522 lung; conditions: 10 µM unless noted
# [8] = test system: 786-0 renal; conditions: 10 µM unless noted
# [9] = test system: COLO 205 colon; conditions: 10 µM unless noted
# [10] = test system: DU-145 prostate; conditions: 10 µM unless noted
# [11] = test system: K-562 leukemia; conditions: 10 µM unless noted
# [12] = test system: MALME-3M melanoma; conditions: 10 µM unless noted
# [13] = test system: MDA-MB-231 breast; conditions: 10 µM unless noted
# [14] = test system: RXF 393 renal; conditions: 10 µM unless noted
# [15] = test system: SF-268 CNS; conditions: 10 µM unless noted
# [16] = test system: SF-295 CNS; conditions: 10 µM unless noted
# [17] = test system: SF-539 CNS; conditions: 10 µM unless noted
# [18] = test system: UACC-257 melanoma; conditions: 10 µM
# [19] = test system: M14 melanoma; conditions: 10 µM unless noted
# [20] = test system: A549/ATCC NSCLC; conditions: 10 µM unless noted
SMILES,growth [1],growth [2],growth [3],growth [4],growth [5],growth [6],growth [7],growth [8],growth [9],growth [10],growth [11],growth [12],growth [13],growth [14],growth [15],growth [16],growth [17],growth [18],growth [19],growth [20] [%]
COc1ccc(-n2c(C)cc(-c3ccccc3)c2C)cc1,33.9%,57.3%,93.5%,82.4%,46.8%,24.6%,29.5%,35%,39.4%,73.9%,15.6%,36.9%,6.48% (active),10.1%,75.5%,34.1%,62%,40.3%,15.9%,
CCCCCc1c(C)[nH]c(/C=c2\[nH]/c(=C3/C=c4ccccc4=N3)cc2OC)c1C,-42.1% (active),-16.4% (active),-8.17% (active),-56.7% (active),2.12% (active),-56.8% (active),-45.8% (active),-68.3% (active),-76.5% (active),5.25% (active),-9.81% (active),-65% (active),-80.5% (active),-46.7% (active),-38.3% (active),-60.2% (active),-67.1% (active),-42.4% (active),-81.6% (active),
CCc1cccc(C)c1NC(=O)c1sc2nc3c(cc2c1N)C(=O)CCC3,39.1%,62.1%,51.3%,23.3%,8.12% (active),79.2%,-0.871% (active),38.7%,-7.24% (active),14.2%,8.64% (active),45.1%,31%,,42.7%,10.8%,-14.4% (active),66.6%,12.5%,
Clc1ccc([I+]c2ccc(Cl)cc2Cl)c(Cl)c1,18%,102%,77.2%,36.5%,81%,14.9%,-91.1% (active),11.2%,-79.2% (active),4.04% (active),,50.2%,38.3%,-15.1% (active),26.5%,97.4%,16.8%,66.4%,88.8%,
CCCCNc1nnc(-c2cc(-c3cc4ccccc4o3)nn2-c2ccccc2)o1,96.7%,86.2%,87.4%,110%,98.7%,46.4%,80%,93%,,102%,83%,93.1%,91.4%,,93.9%,98.7%,97.4%,,108%,82
COc1ccc(-c2nc3sccn3c2-c2ccnc(NCCNS(=O)(=O)c3ccc(C(F)(F)F)cc3)n2)cc1,15.5%,4.55% (active),37.1%,46.1%,15.4%,13.4%,-1.01% (active),18.4%,0.693% (active),15.8%,6.19% (active),8.25% (active),16%,18.5%,0.178% (active),-28.5% (active),0.637% (active),13.3%,10.1%,
COc1cc(CNC(=O)CSc2nc3ccccc3c(=O)n2Cc2cc(OC)c(OC)c(OC)c2)cc(OC)c1OC,105%,94.5%,95.4%,94%,108%,106%,81.2%,101%,,108%,,97.5%,94.4%,97.4%,97.5%,105%,96.3%,94.2%,97.2%,97
Cc1cnc(NC(=O)C(Cc2ccccc2)NC(=O)c2ccccc2)s1 (stereo unspecified),86%,70.2%,105%,,74.3%,19.1%,63.9%,96.9%,91.9%,85.5%,29.7%,54%,77.9%,50.2%,96.9%,65.9%,87%,,52%,90.7
